# Measured values taken from PubChem BioAssay (NCATS).
# Records with an inconclusive call do not appear. The list shows a part of the results. Where a call stands in place of a potency, no number is given. Calls of active or inactive are those of the source. Unless noted, calls come from the whole dose curve; as a rule, active = well fitted curve in the direction sought with a large enough effect; inconclusive = small, poorly fitted or top-dose-only effect, or another doubt; inactive = no such curve, though single readings can be large; an effect the other way counts as inactive or inconclusive.
# How the values were obtained:
# [1] = molecular target: DNA repair nuclease/redox regulator APEX1 (Homo sapiens) (UniProt P27695); assay: qHTS Validation Assay for Inhibitors of the Human Apurinic/apyrimidinic Endonuclease 1 (APE1) (AID 1705; note: potency is the fitted concentration of half-maximal effect)
# In short: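 qHTS, 1536-well. APE1 + cpd 15 min RT → 50 nM TAMRA/BHQ-2 THF-abasic dsDNA substrate → kinetic fluorescence, 3 reads/60 s; delta(read3−read1) = reaction progress. No-enzyme buffer = negative control.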
# [2] = Counterscreen for APE1 Inhibitors: Fluorescent Dye Displacement Validation Assay (AID 1707)
# In short: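 Endpoint fluorescence read at 480 nm excitation / 540 nm emission; DNA-binding compounds lower signal by displacing 250 nM Thiazole Orange from 50 nM dsDNA containing a tetrahydrofuran abasic site, Tris-HCl pH7.5 buffer with NaCl and MgCl2.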
# [3] = qHTS for differential inhibitors of proliferation of Plasmodium falciparum line 7G8 (AID 1815);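 note: parasite growth measured after three days of incubation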; note: potency is the fitted concentration of half-maximal effect
# [4] = qHTS for differential inhibitors of proliferation of Plasmodium falciparum line W2 (AID 1883); conditions: Potency: Plasmodium falciparum W2 proliferation inhibition;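 note: parasites grown with compound for 72 h before lysis and staining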; note: potency is the fitted concentration of half-maximal effect
# [5] = qHTS for differential inhibitors of proliferation of Plasmodium falciparum line HB3 (AID 1886); conditions: Potency: Plasmodium falciparum HB3 proliferation inhibition;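 note: parasites grown with compound for 72 h before SYBR Green readout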; note: potency is the fitted concentration of half-maximal effect
# [6] = molecular target: Ferritin light chain (Equus caballus) (UniProt P02791); assay: qHTS Validation Assay for Identification of Novel General Anesthetics (AID 2323); note: series mostly up to about 77 µM
# In short: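 Fluorescence at 535 nm (excitation 380 nm) reported loss of 1-AMA binding to horse-spleen apoferritin (10 uM) in PBS with 50% saturated 1-aminoanthracene, after 10 min room-temperature incubation with compound; values from Hill fits of normalized response.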
# [7] = molecular target: ATP-dependent DNA helicase Q1 (Homo sapiens) (UniProt P46063); assay: qHTS Validation Assay for Inhibitors of RecQ-Like Dna Helicase 1 (RECQ1) (AID 2353)
# In short: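 RECQ1T1 50 nM; forked duplex (20 bp + 30-nt ss tails) 200 nM, ATP 2 mM final; pH 8.0, 2 mM MgCl2, 2.5 ug/ml poly(dI-dC); 15 min compound preincubation; discontinuous kinetic read over 2 h at RT.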
# [8] = Cytometric Cell-Based qHTS for Inhibitors of the mTORC1 Signaling Pathway in MEF (Tsc2-/-, p53-/-) Cells (AID 2660); note: potency is the fitted concentration of half-maximal effect
# In short: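 Cells are plated, treated with compound for 24 hrs at 37 degree Celsius, then fixed, blocked and immunostained for phospho-rpS6 Ser235/236. Propidium iodide counterstain follows. Per-well % positive cells is derived from the PI-normalized phospho-S6 signal.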
# [9] = High Content Imaging Cell-Based qHTS for Inhibitors of the mTORC1 Signaling Pathway in MEF (Tsc2-/-, p53-/-) Cells (AID 2666);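 note: percent of cells scored positive for phospho-rpS6 Ser235/236 immunostaining by imaging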; note: potency is the fitted concentration of half-maximal effect
# In short: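 Tsc2-/-, p53-/- MEFs (empty-vector stable) grown in DMEM + 10% FBS were exposed to compounds for 24 hrs at 37 degree Celsius, fixed, and stained with Alexa-488 anti-phospho-rpS6 Ser235/236 plus Hoechst. Imaging gave the percentage of positive cells per well.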
# [10] = High Content Imaging Cell-Based qHTS for Inhibitors of the mTORC1 Signaling Pathway in MEF Cells (AID 2667);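 note: Tsc2-/- p53-/- MEFs stably re-expressing wild-type Tsc2 exposed 24 h; series mostly up to about 38 µM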
# In short: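 Tsc2-/-, p53-/- MEFs stably re-expressing WT Tsc2, grown in DMEM + 10% FBS, were treated with compounds for 24 hrs at 37 degree Celsius, fixed, and stained with Alexa-488 phospho-rpS6 Ser235/236 antibody plus Hoechst; results given as % positive cells.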
# [11] = Cytometry Cell-Based qHTS for Inhibitors of the mTORC1 Signaling Pathway in MEF cells (AID 2668);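 note: Tsc2-/- p53-/- mouse embryonic fibroblasts stably re-expressing wild-type Tsc2; percent cells positive for phospho-rpS6 Ser235/236 relative to propidium iodide stain; series mostly up to about 38 µM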
# In short: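 Tsc2-/-, p53-/- MEFs re-expressing WT Tsc2; cpd 24 hrs, 37 degree Celsius; PFA fix, Alexa-488 p-rpS6 (Ser235/236) Ab 2 hrs RT, PI counterstain; Acumen 488nm scan; p-S6/PI ratio → % positive cells; PI count = viability.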
# [12] = qHTS Assay for Identification of Small Molecule Inducers of Hypoxia Response (AID 2120; active = well fitted curve in the direction sought with a large enough effect in the signal ratio, with a control signal flat, not every such curve was filed as active; the % refers to the signal ratio)
# In short: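 Cell-based qHTS for reporter induction: hypoxia response element controlled beta-lactamase in ME-180 cells. Compounds incubated 17 h at 37 degrees C; activity from blue/green (460/530 nm) ratio, inducers ranked by AC50.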
# [13] = qHTS for differential inhibitors of proliferation of Plasmodium falciparum line 3D7 (AID 1876); note: potency is the fitted concentration of half-maximal effect
# [14] = molecular target: RecQ-like DNA helicase BLM (Homo sapiens) (UniProt P54132); assay: qHTS Validation Assay for Inhibitors of Bloom's syndrome helicase (BLM) (AID 2364); note: potency is the fitted concentration of half-maximal effect
# In short: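 Forked 20-bp duplex substrate (200 nM, TAMRA/BHQ-2) plus 2 mM ATP added after 15 min compound preincubation with 50 nM enzyme, pH 8.0, poly(dI-dC) 2.5 ug/ml. Strand separation followed by fluorescence (525/598 nm) over 2 h, normalized to enzyme-free and DMSO controls.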
# [15] = molecular target: Endonuclease 4 (Escherichia coli (strain K12)) (UniProt P0A6C1); assay: Counterscreen for APE1 Inhibitors: qHTS Validation Assay for Inhibitors of Endonuclease IV (AID 1708)
# In short: (§1)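 Incision of a double-stranded 50 nM TAMRA/BHQ-2 abasic substrate was followed kinetically (525/598 nm, reads every 60 s) after 15 min enzyme–compound preincubation with 2 nM EndoIV in pH 7.5 Tris buffer with MgCl2, DTT and Tween-20; concentration-response format.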
# [16] = qHTS for differential inhibitors of proliferation of Plasmodium falciparum line D10 (AID 1877);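 note: parasites grown with compound for 72 h before DNA staining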; note: potency is the fitted concentration of half-maximal effect
# [17] = qHTS for differential inhibitors of proliferation of Plasmodium falciparum line Dd2 (AID 1882); conditions: Potency: Plasmodium falciparum Dd2 proliferation inhibition; note: nearly all actives have a fitted effect of over 65% in size; note: potency is the fitted concentration of half-maximal effect
# In short: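 SYBR Green DNA fluorescence (ex 485, em 535 nm) after overnight lysis quantifies parasite growth; compound exposure lasted 72 h at 37 C on infected red cells at 2.5% hematocrit, 0.3% parasitemia (final). Artemisinin 0.29 uM and vehicle wells define normalization.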
# [18] = qHTS for differential inhibitors of proliferation of Plasmodium falciparum line GB4 (AID 1816); conditions: Potency: Plasmodium falciparum GB4 proliferation inhibition;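 note: parasite growth measured after 72 h incubation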; note: potency is the fitted concentration of half-maximal effect
# [19] = qHTS Assay for Modulators of Human Peripheral Myelin Protein 22 (PMP22) Expression/Activity (AID 1967; active = well fitted curve in the direction sought with a large enough effect in the signal ratio; the % refers to the signal ratio)
# In short: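 Luminescence ratio of Pmp22 promoter-driven green luciferase to EF-alpha-driven red luciferase, in engineered mouse MSC80 Schwann cells, served as read-out. Compounds were incubated 24h; untreated cells defined 0% Activity; curves were classified by r2, magnitude and activity.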
# [20] = molecular target: Endonuclease 4 (Escherichia coli (strain K12)) (UniProt P0A6C1); assay: Counterscreen for APE1 Inhibitors: qHTS Assay for Inhibitors of Endonuclease IV (AID 2565)
# In short: as §1
# Ferritin light chain (Equus caballus), sequence (P02791 2-175 limits assumed): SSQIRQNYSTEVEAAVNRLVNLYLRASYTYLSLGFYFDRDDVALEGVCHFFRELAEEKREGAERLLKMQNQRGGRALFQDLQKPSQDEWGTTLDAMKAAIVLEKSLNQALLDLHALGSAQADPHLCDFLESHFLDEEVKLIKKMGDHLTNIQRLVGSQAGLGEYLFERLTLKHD
# DNA repair nuclease/redox regulator APEX1 (Homo sapiens), sequence (P27695 whole entry, looked up): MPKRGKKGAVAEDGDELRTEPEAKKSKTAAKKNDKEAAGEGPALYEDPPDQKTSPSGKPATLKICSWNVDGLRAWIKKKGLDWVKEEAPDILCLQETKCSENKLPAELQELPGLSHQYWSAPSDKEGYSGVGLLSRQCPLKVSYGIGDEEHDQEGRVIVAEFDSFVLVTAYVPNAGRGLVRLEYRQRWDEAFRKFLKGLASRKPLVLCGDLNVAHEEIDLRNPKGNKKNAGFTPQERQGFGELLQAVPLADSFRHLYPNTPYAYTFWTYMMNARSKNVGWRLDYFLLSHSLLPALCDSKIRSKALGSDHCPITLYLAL
# RecQ-like DNA helicase BLM (Homo sapiens), sequence (P54132 whole entry, looked up): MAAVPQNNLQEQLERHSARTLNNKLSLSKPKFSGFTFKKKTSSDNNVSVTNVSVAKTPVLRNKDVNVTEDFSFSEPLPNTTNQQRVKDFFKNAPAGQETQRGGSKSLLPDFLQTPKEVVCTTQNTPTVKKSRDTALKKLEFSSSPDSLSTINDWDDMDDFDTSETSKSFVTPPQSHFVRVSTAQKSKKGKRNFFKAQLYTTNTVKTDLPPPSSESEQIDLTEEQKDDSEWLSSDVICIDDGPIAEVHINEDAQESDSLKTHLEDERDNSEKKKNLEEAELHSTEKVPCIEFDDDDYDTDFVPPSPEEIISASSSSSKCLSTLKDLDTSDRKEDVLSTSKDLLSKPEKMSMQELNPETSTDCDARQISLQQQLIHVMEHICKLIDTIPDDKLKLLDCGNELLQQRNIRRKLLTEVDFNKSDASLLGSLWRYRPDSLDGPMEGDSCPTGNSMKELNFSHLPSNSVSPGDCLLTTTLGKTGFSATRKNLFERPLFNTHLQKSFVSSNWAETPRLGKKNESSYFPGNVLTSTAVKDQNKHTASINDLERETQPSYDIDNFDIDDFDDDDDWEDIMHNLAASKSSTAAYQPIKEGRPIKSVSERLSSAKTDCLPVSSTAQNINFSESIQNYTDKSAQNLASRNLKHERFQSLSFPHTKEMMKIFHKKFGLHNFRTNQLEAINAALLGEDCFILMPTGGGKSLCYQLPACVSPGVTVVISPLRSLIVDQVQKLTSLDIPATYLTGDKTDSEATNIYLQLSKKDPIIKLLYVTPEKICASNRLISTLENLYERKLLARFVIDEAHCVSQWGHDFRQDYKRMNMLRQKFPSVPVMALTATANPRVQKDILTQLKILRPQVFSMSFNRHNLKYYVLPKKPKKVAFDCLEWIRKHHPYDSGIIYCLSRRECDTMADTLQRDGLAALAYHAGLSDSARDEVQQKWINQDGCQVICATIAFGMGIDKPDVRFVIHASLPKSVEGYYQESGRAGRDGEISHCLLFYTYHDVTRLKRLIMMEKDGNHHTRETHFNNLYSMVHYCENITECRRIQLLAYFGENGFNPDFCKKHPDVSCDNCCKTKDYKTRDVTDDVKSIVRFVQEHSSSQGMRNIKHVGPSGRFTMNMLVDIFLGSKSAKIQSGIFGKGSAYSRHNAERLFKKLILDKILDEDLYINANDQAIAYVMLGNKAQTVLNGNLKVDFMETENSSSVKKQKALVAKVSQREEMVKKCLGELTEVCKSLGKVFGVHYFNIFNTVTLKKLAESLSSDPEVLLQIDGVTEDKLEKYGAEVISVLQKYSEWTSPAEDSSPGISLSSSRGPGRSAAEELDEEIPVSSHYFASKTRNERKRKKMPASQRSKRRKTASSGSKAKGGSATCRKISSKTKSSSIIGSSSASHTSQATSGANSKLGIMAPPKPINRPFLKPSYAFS
# ATP-dependent DNA helicase Q1 (Homo sapiens), sequence (P46063 whole entry, looked up): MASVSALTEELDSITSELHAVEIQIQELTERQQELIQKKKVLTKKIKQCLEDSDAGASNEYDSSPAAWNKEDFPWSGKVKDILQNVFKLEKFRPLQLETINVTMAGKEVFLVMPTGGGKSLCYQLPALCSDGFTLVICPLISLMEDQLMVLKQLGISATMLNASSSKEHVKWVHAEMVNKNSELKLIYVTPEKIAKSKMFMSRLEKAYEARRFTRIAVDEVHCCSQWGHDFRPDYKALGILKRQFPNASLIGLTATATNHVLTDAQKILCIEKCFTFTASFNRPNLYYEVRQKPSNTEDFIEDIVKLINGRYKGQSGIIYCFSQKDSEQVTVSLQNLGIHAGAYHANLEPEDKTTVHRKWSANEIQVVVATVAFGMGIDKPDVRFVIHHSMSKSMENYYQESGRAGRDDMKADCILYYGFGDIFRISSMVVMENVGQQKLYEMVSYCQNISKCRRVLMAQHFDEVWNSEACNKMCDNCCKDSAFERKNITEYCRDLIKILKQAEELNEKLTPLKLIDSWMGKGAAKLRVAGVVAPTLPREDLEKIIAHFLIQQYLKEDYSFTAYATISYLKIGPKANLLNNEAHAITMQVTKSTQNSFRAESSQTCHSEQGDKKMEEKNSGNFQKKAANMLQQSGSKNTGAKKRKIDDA
smiles,measurement,setting,value
COc1ccccc1N1CCN(CCN(C(=O)C2CCCCC2)c2ccccn2)CC1,Potency,[1],inactive
same,Potency,[2],inactive
same,Potency,[3],2.24 µM (active)
same,Potency,[4],7.94 µM (active)
same,Potency,[5],11.2 µM (active)
same,Potency,[6],inactive
same,Potency,[7],inactive
same,Potency,[8],inactive
same,Potency,[9],inactive
same,Potency,[10],inactive
same,Potency,[11],inactive
NS(=O)(=O)c1cc(C(=O)O)c(NCc2ccco2)cc1Cl,outcome,[12],inactive
O=C1c2ccccc2-c2n[nH]c3cccc1c23,Potency,[2],inactive
same,Potency,[3],10 µM (active)
same,Potency,[13],12.6 µM (active)
same,Potency,[4],7.94 µM (active)
same,Potency,[7],inactive
same,Potency,[14],inactive
same,Potency,[8],inactive
same,Potency,[9],inactive
same,Potency,[10],inactive
Cc1cc(O)c2c(c1)C(=O)c1cc(O)cc(O)c1C2=O,outcome,[15],inactive
same,Potency,[16],inactive
same,Potency,[17],inactive
same,outcome,[12],inactive
same,Potency,[7],inactive
same,Potency,[8],inactive
same,Potency,[9],inactive
same,Potency,[10],inactive
same,Potency,[11],inactive
Nc1ccc(S(N)(=O)=O)cc1,outcome,[12],inactive
CCCCC(CC)COC(=O)C(C#N)=C(c1ccccc1)c1ccccc1 (stereo not given),outcome,[12],inactive
COc1cc2c(cc1OC)C1CC(=O)C(CC(C)C)CN1CC2 (stereo not given),Potency,[8],inactive
same,Potency,[9],inactive
same,Potency,[10],inactive
CC1(C)C(=O)N(CCN2CCC(C(=O)c3ccc(F)cc3)CC2)c2ccccc21,Potency,[1],inactive
same,Potency,[2],inactive
same,Potency,[3],6.31 µM (active)
same,Potency,[18],12.6 µM (active)
same,Potency,[13],11.2 µM (active)
same,Potency,[4],6.31 µM (active)
same,Potency,[5],12.6 µM (active)
same,Potency,[7],inactive
same,Potency,[8],inactive
same,Potency,[9],inactive
same,Potency,[10],inactive
same,Potency,[11],inactive
Nc1nc(N)c(N=O)c(OCC2CCCCC2)n1,Potency,[8],14.7 µM (active)
same,Potency,[9],14.7 µM (active)
Nc1ccn([C@@H]2O[C@H](CO)[C@@H](O)C2O)c(=O)n1 (stereo not given in full),Potency,[9],inactive
Oc1ccc(-c2nc(-c3ccc(F)cc3)c(-c3ccncc3)[nH]2)cc1,Potency,[1],inactive
same,Potency,[2],inactive
same,Potency,[18],12.6 µM (active)
same,Potency,[13],11.2 µM (active)
same,Potency,[17],11.2 µM (active)
same,Potency,[4],6.31 µM (active)
same,Potency,[6],inactive
same,Potency,[7],inactive
same,Potency,[8],inactive
same,Potency,[9],inactive
same,Potency,[10],inactive
same,Potency,[11],inactive
O=c1c(O)c(-c2ccc(O)cc2O)oc2cc(O)cc(O)c12,Potency,[1],5.01 µM (active)
same,Potency,[2],inactive
same,Potency,[3],inactive
same,Potency,[18],inactive
same,Potency,[13],inactive
same,Potency,[16],inactive
same,Potency,[17],inactive
same,Potency,[4],inactive
same,Potency,[5],inactive
same,Potency,[6],inactive
same,Potency,[7],inactive
same,Potency,[8],inactive
same,Potency,[9],inactive
same,Potency,[10],inactive
same,Potency,[11],inactive
COc1cc2nc(N3CCN(C(=O)C4CCCO4)CC3)nc(N)c2cc1OC (stereo not given),Potency,[1],inactive
same,Potency,[2],inactive
same,Potency,[17],inactive
same,Potency,[4],11.2 µM (active)
same,outcome,[19],inactive
same,Potency,[6],inactive
same,Potency,[7],inactive
same,Potency,[14],inactive
same,Potency,[8],inactive
same,Potency,[9],inactive
same,Potency,[10],inactive
same,Potency,[11],inactive
CS(=O)(=O)OCCCCOS(C)(=O)=O,outcome,[12],inactive
Oc1ccc2ccccc2c1SSc1c(O)ccc2ccccc12,Potency,[8],inactive
same,Potency,[9],inactive
same,Potency,[10],inactive
same,Potency,[11],inactive
CC(=O)N1CCN(c2ccc(OC[C@H]3CO[C@](Cn4ccnc4)(c4ccc(Cl)cc4Cl)O3)cc2)CC1,Potency,[1],inactive
same,Potency,[2],inactive
same,outcome,[15],inactive
same,Potency,[7],inactive
same,Potency,[8],inactive
same,Potency,[9],inactive
same,Potency,[10],inactive
same,Potency,[11],inactive
CC(C)c1ccc2c(c1)c(SC(C)(C)C)c(CC(C)(C)C(=O)O)n2Cc1ccc(Cl)cc1,Potency,[1],39.8 µM (active)
same,Potency,[3],5.01 µM (active)
same,Potency,[18],5.01 µM (active)
same,Potency,[13],6.31 µM (active)
same,Potency,[16],12.6 µM (active)
same,Potency,[17],12.6 µM (active)
same,Potency,[4],3.16 µM (active)
same,Potency,[5],11.2 µM (active)
same,Potency,[14],28.2 µM (active)
same,outcome,[20],inactive
same,Potency,[8],inactive
same,Potency,[9],inactive
same,Potency,[10],inactive
